Laboratory results published in PubChem BioAssay (Tox21).
Records with an inconclusive call do not appear. Activity calls are given as the source filed them. Unless noted, the call rests on the fitted dose curve.

Assays:
[1] = Nuclear factor erythroid 2-related factor 2/antioxidant responsive element (Nrf2/ARE) small molecule agonists: qHTS cell viability counter screen in human keratinocytes (AID 1919968; active means well fitted curve in the direction sought with a large enough effect in the repeat runs; an effect the other way counts as inactive or inconclusive; further: nearly all actives have a fitted effect of over 55% in size)
In short: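 KeratinoSens HaCaT cells, 1,500/well, preincubated 5 h, then exposed to compounds in DMSO for 23 h at 37 C/5% CO2. Viability read as CellTiter-Fluor fluorescence after 1 h, in the same wells as the ARE-luciferase read.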

[2] = Nuclear factor erythroid 2-related factor 2/antioxidant responsive element (Nrf2/ARE) small molecule agonists: luciferase reporter gene qHTS assay in human keratinocytes (AID 1919969); further: nearly all actives have a fitted effect of over 35% in size
[3] = molecular target: Gonadotropin-releasing hormone receptor (Homo sapiens) (UniProt P30968); experiment: Human gonadotropin-releasing hormone receptor (GnRHR) small molecule agonists, calcium flux assay in GnRHR-HEK293 cells (AID 1920063); further: nearly all actives have a fitted effect of over 35% in size
In short: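 HEK293 cells stably expressing human GnRHR were dye-loaded for 1 h at 37 C. Compound was added in agonist mode and fluorescence (Ex/Em 480/540) recorded kinetically for 3 min. Fifteen concentrations, triplicates.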

[4] = molecular target: KiSS-1 receptor (Homo sapiens) (UniProt Q969F8); experiment: Human kisspeptin (KISS1R) small molecule agonists, calcium flux assay in KISS1R-HEK293 cells (AID 1920064; active means well fitted curve in the direction sought with a large enough effect in the repeat runs; an effect the other way counts as inactive or inconclusive)
In short: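 HEK293 cells stably expressing human KISS1R were loaded with calcium dye for 1 h at 37 C, then given compound; fluorescence (Ex/Em 480/540) was read kinetically for 3 min. Fifteen concentrations, triplicate.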

[5] = G protein-coupled receptor (GPCR) small molecule agonists, calcium flux assay: HEK293 wild type cell line counter screen (AID 1920065)
In short: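 Wild-type HEK293 cells plated 18 h, loaded with calcium dye 1 h at 37 C, then compounds added in agonist mode (ATP as positive control). Kinetic fluorescence Ex/Em 480/540 recorded 3 min at 1 sec intervals; 15 concentrations, triplicate.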

[6] = p53 small molecule agonists, cell-based qHTS assay with human liver microsomes: qHTS cell viability counter screen (AID 1963579); further: nearly all actives have a fitted effect of over 45% in size
In short: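 Metabolically activated exposure: compounds, human liver microsomes and NADPH (0.5 mg/mL final apiece) were added to p53RE-bla cells seeded 5 h earlier, left 16 h at 37 C, and then assessed for viability by CellTiter-Glo luminescence.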

[7] = p53 small molecule agonists, cell-based qHTS assay with rat liver microsomes: qHTS cell viability counter screen (AID 1963580); further: nearly all actives have a fitted effect of over 45% in size
In short: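 Viability is assessed in parallel with the p53 reporter read: HCT-116 p53RE-bla cells receive compounds plus rat microsomes and NADPH (0.5 mg/mL final apiece), incubate 16 h at 37 C, and then CellTiter-Glo luminescence is recorded.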

[8] = p53 small molecule agonists, cell-based qHTS assay: qHTS cell viability counter screen (AID 1963581); further: nearly all actives have a fitted effect of over 45% in size
In short: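 p53RE-bla HCT-116 cells, compounds added 5 h after plating and incubated 16 h at 37 C. Cytotoxicity measured in the same wells as intracellular ATP by CellTiter-Glo luminescence after 30 min at room temperature.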

[9] = molecular target: 5-hydroxytryptamine receptor 2A (Homo sapiens) (UniProt P28223); experiment: 5-hydroxytryptamine receptor 2A (HTR2A) small molecule antagonists, cell-based qHTS assay (AID 1963586); further: nearly all actives have a fitted effect of over 45% in size
In short: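 Antagonist-mode intracellular calcium assay: DOI (4 nM) added after 5 min compound pre-incubation at room temperature to dye-loaded HTR2A-CHO cells. Fluorescence followed for 3 min, sampled every second.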

[10] = molecular target: 5-hydroxytryptamine receptor 2A (Homo sapiens) (UniProt P28223); experiment: 5-hydroxytryptamine receptor 2A (HTR2A) small molecule agonists, cell-based qHTS assay (AID 1963587); further: nearly all actives have a fitted effect of over 30% in size
In short: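 CHO cells stably expressing human HTR2A, plated 18 h, loaded with calcium dye 1 h at 37 C. Agonist mode: compounds added and intracellular calcium fluorescence recorded kinetically for 2 min at 1 sec intervals.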

[11] = molecular target: Muscarinic acetylcholine receptor M1 (Homo sapiens) (UniProt P11229); experiment: Cholinergic receptor muscarinic 1 (CHRM1) small molecule antagonists, cell-based qHTS assay (AID 1963588); further: nearly all actives have a fitted effect of over 40% in size
In short: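 CHRM1-CHO calcium-flux assay, antagonist mode. Cells were seeded 18 h, dye-loaded 1 h at 37 C and given compound for 5 min at RT, then acetylcholine was added at 50nM. FDSS fluorescence was read 3 min; 15 concentrations, three runs.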

[12] = molecular target: Muscarinic acetylcholine receptor M1 (Homo sapiens) (UniProt P11229); experiment: Cholinergic receptor muscarinic 1 (CHRM1) small molecule agonists, cell-based qHTS assay (AID 1963589); further: nearly all actives have a fitted effect of over 35% in size
In short: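 CHO cells stably expressing human CHRM1 were loaded with calcium dye for 1 h at 37 C, then compound was added in agonist mode. Intracellular calcium fluorescence was followed kinetically at 1 s intervals. Fifteen concentrations were tested in three independent runs.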

[13] = cAMP Responsive Elements (CRE) small molecule agonists, cell-based qHTS assay (AID 1963590)
In short: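 CRE-bla HEK 293T cells, 2,000/well in DMEM with 10% dialyzed FBS and 25 mM HEPES, pre-incubated 18 h at 37 C, then exposed to compound 3 h at 37 C. Beta-lactamase reporter read with LiveBLAzer B/G FRET substrate after 2 h at room temperature.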

[14] = cAMP Responsive Elements (CRE) small molecule antagonists, cell-based qHTS assay (AID 1963591; active means well fitted inhibition curve with a large enough effect in the signal ratio in the repeat runs, not every such curve was filed as active; the % refers to the signal ratio)
In short: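 CRE-bla HEK293T cells plated 18 h, then given compound plus NKH477 at 0.25 uM final for 3 h at 37C. Beta-lactamase reporter read with LiveBLAzer B/G FRET substrate after 2 h at room temperature.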

[15] = molecular target: Beta-2 adrenergic receptor (Homo sapiens) (UniProt P07550); experiment: Adrenergic beta2 receptor (ADRB2) small molecule antagonists, cell-based qHTS assay (AID 1963592); further: series mostly up to about 92 µM; nearly all actives have a fitted effect of over 50% in size
In short: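 Cells (CHO, stable ADRB2 overexpression) incubated 18-20hr at 37C; compounds added from DMSO; agonist mix (1nM isoproterenol, 100uM IBMX, 25uM Ro-20-1724) added; 0.5hr RT; d2-cAMP and anti-cAMP-cryptate added; 1hr RT; 665/615 nm read.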

[16] = molecular target: D(2) dopamine receptor (Homo sapiens) (UniProt P14416); experiment: Dopamine D2 receptor (DRD2) small molecule antagonists, cell-based qHTS assay (AID 1963595; active means well fitted inhibition curve with a large enough effect in the signal ratio in the repeat runs, with a control signal flat; the % refers to the signal ratio)
In short: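 Antagonist mode in DRD2-HEK293 cells: after compound addition with 0.1 mM Ro20-1724, cells received quinpirole (12 nM) and NKH477 (200 nM) for 30 min at room temperature; HTRF cAMP read after 1 h detection.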

[17] = molecular target: Beta-2 adrenergic receptor (Homo sapiens) (UniProt P07550); experiment: Adrenergic beta2 receptor (ADRB2) small molecule agonists, cell-based qHTS assay (AID 1963593);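 further: CHO cells stably overexpressing human ADRB2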
In short: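 CHO cells stably over-expressing ADRB2 were plated overnight at 37C, then dosed with compounds plus a stimulation mix containing 100uM IBMX and 25uM Ro-20-1724 for 0.5hr at room temperature. cAMP was measured by HTRF competition, 1hr.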

[18] = molecular target: D(2) dopamine receptor (Homo sapiens) (UniProt P14416); experiment: Dopamine D2 receptor (DRD2) small molecule agonists, cell-based qHTS assay (AID 1963594); further: nearly all actives have a fitted effect of over 35% in size
In short: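 HEK293 cells stably expressing human DRD2, pre-treated with PDE inhibitor Ro20-1724 (0.1 mM final) and compound 10 min at room temperature, then stimulated with NKH477 (200nM […]) for 30 min. cAMP read by HTRF (665/620 nm).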

Measured: Potency

KiSS-1 receptor (Homo sapiens), sequence (Q969F8 whole entry, looked up): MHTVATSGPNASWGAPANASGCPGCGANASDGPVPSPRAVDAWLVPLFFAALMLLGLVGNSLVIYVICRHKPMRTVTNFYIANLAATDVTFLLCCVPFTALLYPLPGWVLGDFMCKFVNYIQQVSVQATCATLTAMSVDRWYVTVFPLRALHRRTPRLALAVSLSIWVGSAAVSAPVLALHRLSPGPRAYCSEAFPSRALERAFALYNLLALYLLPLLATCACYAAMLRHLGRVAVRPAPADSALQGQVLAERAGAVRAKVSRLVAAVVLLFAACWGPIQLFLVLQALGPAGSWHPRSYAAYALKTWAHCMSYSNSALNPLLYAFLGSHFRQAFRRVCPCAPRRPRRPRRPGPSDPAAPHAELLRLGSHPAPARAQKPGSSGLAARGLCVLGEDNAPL
5-hydroxytryptamine receptor 2A (Homo sapiens), sequence (P28223 whole entry, looked up): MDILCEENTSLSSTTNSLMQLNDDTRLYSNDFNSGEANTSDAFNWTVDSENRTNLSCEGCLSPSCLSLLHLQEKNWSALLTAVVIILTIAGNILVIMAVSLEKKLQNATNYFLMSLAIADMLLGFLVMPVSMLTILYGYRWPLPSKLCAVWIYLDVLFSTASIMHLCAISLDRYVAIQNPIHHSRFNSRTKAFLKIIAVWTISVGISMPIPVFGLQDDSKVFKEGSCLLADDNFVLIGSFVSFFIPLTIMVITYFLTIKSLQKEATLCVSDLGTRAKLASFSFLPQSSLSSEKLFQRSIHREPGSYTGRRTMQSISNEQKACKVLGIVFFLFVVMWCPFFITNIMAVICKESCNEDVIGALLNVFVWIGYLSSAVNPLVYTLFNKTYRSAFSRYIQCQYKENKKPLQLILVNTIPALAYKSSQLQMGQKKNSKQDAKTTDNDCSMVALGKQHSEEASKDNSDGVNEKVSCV
Beta-2 adrenergic receptor (Homo sapiens), sequence (P07550 whole entry, looked up): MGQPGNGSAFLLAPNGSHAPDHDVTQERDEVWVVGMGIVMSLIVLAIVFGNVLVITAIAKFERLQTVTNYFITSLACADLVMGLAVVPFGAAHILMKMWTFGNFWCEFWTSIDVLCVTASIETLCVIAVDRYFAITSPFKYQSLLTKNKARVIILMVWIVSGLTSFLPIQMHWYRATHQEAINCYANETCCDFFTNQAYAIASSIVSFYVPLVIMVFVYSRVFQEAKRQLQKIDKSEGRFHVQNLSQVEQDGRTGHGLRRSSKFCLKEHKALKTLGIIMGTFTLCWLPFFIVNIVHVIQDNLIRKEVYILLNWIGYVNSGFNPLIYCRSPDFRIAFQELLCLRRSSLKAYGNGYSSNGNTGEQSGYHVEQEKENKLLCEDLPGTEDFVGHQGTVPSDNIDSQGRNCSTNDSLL
Gonadotropin-releasing hormone receptor (Homo sapiens), sequence (P30968 whole entry, looked up): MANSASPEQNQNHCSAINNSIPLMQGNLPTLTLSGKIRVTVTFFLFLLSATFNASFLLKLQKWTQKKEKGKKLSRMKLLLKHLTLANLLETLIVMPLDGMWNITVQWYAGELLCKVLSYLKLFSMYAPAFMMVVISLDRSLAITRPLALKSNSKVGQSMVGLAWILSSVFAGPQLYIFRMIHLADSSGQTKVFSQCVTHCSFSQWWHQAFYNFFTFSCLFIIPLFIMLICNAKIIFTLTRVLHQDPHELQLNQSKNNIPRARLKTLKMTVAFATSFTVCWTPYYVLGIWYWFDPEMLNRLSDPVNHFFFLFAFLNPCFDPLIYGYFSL
Muscarinic acetylcholine receptor M1 (Homo sapiens), sequence (P11229 whole entry, looked up): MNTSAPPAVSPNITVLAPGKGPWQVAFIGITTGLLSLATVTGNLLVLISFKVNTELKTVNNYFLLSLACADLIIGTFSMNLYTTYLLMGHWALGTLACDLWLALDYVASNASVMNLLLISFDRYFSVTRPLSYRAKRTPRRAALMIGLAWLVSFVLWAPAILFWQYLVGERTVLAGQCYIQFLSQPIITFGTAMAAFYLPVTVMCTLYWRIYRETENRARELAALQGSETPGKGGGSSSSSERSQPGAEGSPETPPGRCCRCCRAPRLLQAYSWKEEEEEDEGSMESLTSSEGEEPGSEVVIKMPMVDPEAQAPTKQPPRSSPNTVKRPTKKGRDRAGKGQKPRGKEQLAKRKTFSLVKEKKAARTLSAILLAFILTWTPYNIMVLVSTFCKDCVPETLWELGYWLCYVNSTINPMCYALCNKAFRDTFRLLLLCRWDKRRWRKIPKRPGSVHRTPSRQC
D(2) dopamine receptor (Homo sapiens), sequence (P14416 whole entry, looked up): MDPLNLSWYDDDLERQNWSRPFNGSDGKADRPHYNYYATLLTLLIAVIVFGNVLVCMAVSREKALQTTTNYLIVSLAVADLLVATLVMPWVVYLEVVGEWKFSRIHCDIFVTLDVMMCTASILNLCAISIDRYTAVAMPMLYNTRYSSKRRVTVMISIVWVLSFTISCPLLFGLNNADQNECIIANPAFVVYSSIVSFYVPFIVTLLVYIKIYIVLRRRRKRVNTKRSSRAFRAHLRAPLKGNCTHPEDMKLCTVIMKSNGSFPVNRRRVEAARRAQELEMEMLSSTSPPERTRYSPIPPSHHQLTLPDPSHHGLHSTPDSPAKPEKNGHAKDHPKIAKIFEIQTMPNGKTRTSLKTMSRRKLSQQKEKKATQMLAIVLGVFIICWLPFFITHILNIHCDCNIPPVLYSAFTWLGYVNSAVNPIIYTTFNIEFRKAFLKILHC

CCCCCCCCCCCCCCC
inactive: [1] | [2] | [3] | [4] | [5] | [6] | [7] | [8] | [9] | [10] | [11] | [12] | [13] | [14] | [15] | [16]

Cc1ccc(Br)cc1
inactive: [1] | [2] | [3] | [4] | [5] | [6] | [7] | [8] | [9] | [10] | [11] | [12] | [13] | [14] | [15] | [16]

O=C(O)/C=C/c1ccc(O)c(O)c1
inactive: [1] | [2] | [3] | [4] | [5] | [6] | [7] | [8] | [9] | [10] | [11] | [12] | [13] | [14] | [17] | [18] | [16]

COC(=O)CC(C)=O
inactive: [1] | [2] | [3] | [4] | [5] | [6] | [7] | [8] | [9] | [10] | [11] | [12] | [13] | [18] | [16]

CC(C)(C)c1cc(CCC(=O)OCC(COC(=O)CCc2cc(C(C)(C)C)c(O)c(C(C)(C)C)c2)(COC(=O)CCc2cc(C(C)(C)C)c(O)c(C(C)(C)C)c2)COC(=O)CCc2cc(C(C)(C)C)c(O)c(C(C)(C)C)c2)cc(C(C)(C)C)c1O
inactive: [1] | [2] | [3] | [4] | [5] | [6] | [7] | [8] | [9] | [10] | [11] | [12] | [13] | [14] | [15] | [16]

CCCCC=O
inactive: [1] | [2] | [3] | [4] | [5] | [6] | [7] | [8] | [9] | [10] | [11] | [12] | [13] | [17] | [18] | [16]

CC(=O)c1ccccc1[N+](=O)[O-]
inactive: [1] | [2] | [3] | [4] | [5] | [6] | [7] | [8] | [9] | [10] | [11] | [12] | [13] | [14] | [15] | [18] | [16]
